Compound activity deposited in PubChem by National Center for Advancing Translational Sciences (NCATS).
Rows were chosen to be rich in hits. Some 2% of all compounds tested hit in one or more screens of this group.
FUS suppressor = suppressors of FUS proteinopathy in yeast | S. cerevisiae FUS-expressing, growth rescue, OD600, 24 h | Potency, µM (titrated, usually from 76.6 µM), hits mostly activators | hit rate 0.24% among 390,000;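 note: potency is the fitted concentration of half-maximal effect; plate controls were DMSO vehicle for no effect and reference control for full effect; nearly all actives have a fitted effect of over 55% in size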
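Toxicity suppression screen in FUS-yeast. Cells induced with 2% galactose, starting OD 0.005, treated 24hr at 30C with compounds at multiple final concentrations; growth by OD600.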
Abeta yeast res = restores growth of yeast expressing A-beta42 peptide. yeast expressing A-beta42, growth rescue, OD600, 48 h; response scale: 0% DMSO, 100% iron-clioquinol control. Potency, µM (doses to about 46.1 µM), hits mostly activators. hit rate 0.063% among 410,000; note: potency is the fitted concentration of half-maximal effect; nearly all actives have a fitted effect of over 55% in size
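Growth rescue measured by 600 nm absorbance after 48 h yeast culture at 30 C with compound. Values normalized between DMSO and an equimolar ferric chloride plus clioquinol control.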
IDH1 R132H inh = inhibitors of human mutant IDH1 R132H; IDH1-R132H enzyme, NADPH consumption, diaphorase/resazurin fluorescence; Potency, µM (series often up to 76.6 µM), for inactives: top-dose activity change, negative = inhibition, actives largely listed as inhibitors; hit rate 0.093% among 390,000; note: potency is the fitted concentration of half-maximal effect; % is set by controls: 0 for no effect and ±100 for the full control effect; nearly all actives have a fitted effect of over 65% in size
Target sequence (O75874 whole entry R132H, stated change not applied): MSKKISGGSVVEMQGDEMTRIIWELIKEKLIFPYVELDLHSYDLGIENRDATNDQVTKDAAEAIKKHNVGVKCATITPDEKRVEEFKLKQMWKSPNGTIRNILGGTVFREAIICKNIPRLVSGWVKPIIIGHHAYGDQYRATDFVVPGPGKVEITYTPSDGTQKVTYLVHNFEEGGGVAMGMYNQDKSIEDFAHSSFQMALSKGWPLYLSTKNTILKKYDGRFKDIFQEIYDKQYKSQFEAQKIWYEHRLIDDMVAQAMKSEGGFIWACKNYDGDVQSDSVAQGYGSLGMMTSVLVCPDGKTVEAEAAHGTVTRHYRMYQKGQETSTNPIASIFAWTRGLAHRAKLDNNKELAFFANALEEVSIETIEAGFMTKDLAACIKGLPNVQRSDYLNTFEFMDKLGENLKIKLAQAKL
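IDH1-R132H (0.5 ug/mL) preincubated 30 min with compound, then NADPH (0.016 mM) and alpha-KG (2 mM) added; 80 min at RT, pH 7.5. Remaining NADPH coupled via diaphorase/resazurin to fluorescence (540/590 nm); concentration-response curves normalized to no-enzyme control.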
TDP43 rescue = TDP-43 toxicity inhibition in yeast | AID 652104 | Potency, µM (highest dose often 46.1 µM), for the others: at the highest dose growth rescue (activation), usual class: activators | TDP-43 expressing yeast growth rescue, BacTiter-Glo, 24 h | hit rate 1.8% among 410,000; note: potency is the fitted concentration of half-maximal effect; % of control where 0% means no effect; nearly all actives have a fitted effect of over 50% in size
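Yeast cells expressing TDP-43 under galactose induction are exposed to compounds for 24 hr at 30 deg C. BacTiter-Glo luminescence measures growth, so protective compounds score as activators.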
aSyn rescue = rescues yeast growth from alpha-synuclein toxicity; Yeast expressing alpha-synuclein, growth rescue, BacTiter-Glo, 24 h; AID 652106; hit rate 0.14% among 370,000; Potency, µM (top dose mostly 46.1 µM), inactives show at the highest dose growth rescue (activation), most hits filed as activators; note: potency is the fitted concentration of half-maximal effect; % of control where 0% means no effect; nearly all actives have a fitted effect of over 65% in size
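Galactose-induced alpha-syn yeast (OD600=0.02, raffinose-pregrown) + pinned cpd, 24 hr, 30 deg C; growth by BacTiter-Glo luminescence. Growth restoration scores as activation.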
LDHA inh = inhibitors of human lactate dehydrogenase A | P00338 | purified LDHA, NADH/diaphorase-resazurin fluorescence; active compounds read low | activity change, % (values are at about 110 or 230 µM) | hit rate 0.15% among 480,000; in the data active = activity change below about -30%; inconclusive = mostly about -25% to -30%;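 note: plate controls were DMSO wells for no effect and wells without enzyme for full effect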
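Enzyme activity of human lactate dehydrogenase 5 (2 nM; 0.06 mM NADH, 0.2 mM pyruvate, 5 min, RT) is measured via a resazurin/diaphorase fluorescence readout of residual NADH.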
The depositor's hits bear a star; i = inactive; ? = inconclusive; / = no result shown; ! = repeats disagree; [ ] = remark or other dose. Unless noted, calls come from the whole dose curve; as a rule, active = well fitted curve in the direction sought with a large enough effect; inconclusive = small, poorly fitted or top-dose-only effect, or another doubt; inactive = no such curve, though single readings can be large; an effect the other way counts as inactive or inconclusive.

SMILES	FUS suppressor	Abeta yeast res	IDH1 R132H inh	TDP43 rescue	aSyn rescue	LDHA inh
Cc1cccc(-n2nnc(C(=O)NC3CCCCC3)c2N)c1	/	/	/	/	/	1.3
COc1ccc(OCCCn2c(=O)oc3ccc(C)cc32)cc1	i	i	/	?	/	2.1
CCCCC(=O)Nc1ccc2oc(-c3ccc(F)cc3Cl)nc2c1	/	/	/	/	/	5.7
COc1ccccc1C1=CC(=O)C[C@H](c2ccc(Cl)cc2)C1	?	i	14.4%	?	11.1%	4.9
CCCCCN(C(=O)CCC(=O)OC(C)C(=O)NCc1ccccc1)c1c(N)n(CCCC)c(=O)[nH]c1=O (configuration not stated)	i	i	-2.4%	-8.5%	-4.7%	-3.9
O=C(CCS(=O)(=O)c1ccccc1)Nc1nc(-c2ccccn2)cs1	i	i	-8.3%	24.8%	-1.7%	-8.9
Cc1cccc(NNC(=S)Nc2c(C)cccc2C)c1	i	7.08µM*	1.9%	?	11.9%	5.3
CCC(=O)Nc1ccc(Cl)c(-c2nc3ccc(C)cc3o2)c1	/	/	/	/	/	5.9
Cc1nnc(NC(=O)c2nc(SCc3ccccc3F)ncc2Cl)s1	?	i	7.0%	15.8µM*	/	0.4
COc1ccc(CNC(=O)CN2CCSc3ccccc32)c(OC)c1	i	i	1.6%	?	-11.4%	-2.7
Cc1csc(Sc2ccc(Cl)cc2)n1	/	/	/	/	/	-0.5
Cn1c(/C=C/c2ccc(Cl)cc2)c([N+](=O)[O-])c(=O)n(C)c1=O	i	i	-11.5%	17.8µM*	6.0%	-6.3
COc1cc(OC)c(NC(=O)C(NS(=O)(=O)c2cccc3nsnc23)c2ccccc2)cc1Cl (configuration not stated)	22.4µM*	i	20.6%	7.4%	/	-4.1
CN(C)c1nc(N(C)C)nc(N(C#N)CCOc2ccccc2)n1	i	i	2.4%	-1.6%	17.5%	-0.8
COc1ccc([N+](=O)[O-])cc1NC(=O)C(C)Sc1ccc(C)cc1 (configuration not stated)	/	i	6.2%	12.6µM*	9.1%	4.9
N#Cc1c(N)c(C(=O)c2ccc3c(c2)OCCO3)n2c1CCC2	/	/	/	/	/	-2.4
N#CNC(=O)c1ccc(-n2cccc2/C=C2\NC(=O)N(CC(=O)Nc3cccc(F)c3)C2=O)cc1	/	/	/	/	/	-14.2
O=[N+]([O-])c1cccc(C(=S)N2CCN(c3ccccc3)CC2)c1	/	i	0.9%	12.6µM*	10.3%	-2.8
O=C(O)c1cc2c(Br)cccc2[nH]1	/	/	/	/	/	14.5
CN(C)c1ccc2c(=O)c3ccccc3oc2n1	i	i	/	15.8µM*	?	-0.9
O=C(NCc1ccc(Cl)cc1)c1ncoc1-c1cccs1	/	/	/	/	/	7.5
Cc1nonc1OC(C)CNc1ccc([N+](=O)[O-])cc1 (configuration not stated)	i	i	0.2%	20µM*	-4.6%	-7.9
O=C1CC2(CCN(S(=O)(=O)c3ccccc3)CC2)Oc2ccccc21	i	i	1.0%	20µM*	15.4%	-4.2
Fc1ccc(C(Nc2ccccn2)c2c[nH]c3ccccc23)cc1 (configuration not stated)	i	?	-2.9%	20µM*	?	-8.9
O=C(Nc1ccc(Cl)c(Cl)c1)N1CCSCC1	i	i	7.9%	12.6µM*	-0.5%	-3.7
SMILES	FUS suppressor	Abeta yeast res	IDH1 R132H inh	TDP43 rescue	aSyn rescue	LDHA inh
Cn1c(=O)c2c(nc(NCCCc3ccccc3)n2Cc2cccc(Cl)c2)n(C)c1=O	/	/	/	/	/	11.5
O=C(Nc1nc2ccc(F)cc2s1)c1ccccn1	i	?	9.7%	-16.4%	11.2µM*	7.5
Clc1ccccc1Nc1nc(-c2ccncc2)nc2ccccc12	i	i	-15.2%	35.5µM*	0.9%	-3.9
C=C1CCC2C(C)(C)[C@@H](O)CC[C@@]2(C)[C@@H]1COc1ccc2ccc(=O)oc2c1 (some centres not stated)	i	i	3.9%	12.1%	17.8µM*	3.5
CC(=O)N1N=C(c2cccc([N+](=O)[O-])c2)OC1c1ccccc1Cl (configuration not stated)	i	i	2.0%	22.4µM*	7.3%	-2.7
Cc1ccc(-c2ccc(CCC(=O)O)n2NC(N)=S)cc1	i	i	6.1%	5.1%	5.0%	-1.6
CCc1ccc(-c2csc(NC(=O)C3=COCCO3)n2)cc1	i	i	8.5%	17.8µM*	7.3%[1.84 µM]	0.0
COCCCNCCCOc1ccc(C(C)(C)c2ccccc2)cc1	/	i	3.0%	-7.1%	-6.4%	-21.4
CCCCCCC(=O)Nc1ccc(C(=O)N/N=C/c2cccnc2)cc1	28.2µM*	i	4.8%	-5.9%	-1.4%	-0.9
COc1ccc(NC(=O)N2c3ccc(OC)cc3C(C)=CC2(C)C)cc1	i	i	12.6%	-4.5%	0.1%	14.4
Cc1ccc2[nH]cc(C(c3ccccc3)c3ccc(C)s3)c2c1 (configuration not stated)	i	i	0.2%	20.4%	/	5.5
O=C(NCCc1csc(-c2ccc(Cl)cc2)n1)c1cccs1	i	i	-6.8%	17.8µM*	/	-1.2
Cc1noc(C)c1COc1ccccc1C(=O)N(C)Cc1ccc(C(C)(C)C)cc1	i	i	-5.8%	35.5µM*	4.9%	-4.3
CCOC(=O)C1CCN(S(=O)(=O)c2cc(-c3onc(C)c3C)ccc2C)CC1	?	i	-6.3%	?	/	-1.4
Oc1ccc(/C=N/N=C(c2ccccc2)c2ccccc2)c(O)c1O	/	i	-3.5%	0.0%	24.3%	36.0
Cc1cccc(-n2nnnc2C2(N3CCCC3)CCCC2)c1	/	/	/	/	/	1.3
Cc1ccccc1OCC(=O)Nc1ccc(N2CCN(C(=O)c3ccco3)CC2)cc1	i	?	-2.7%	15.8µM*	1.8%	-7.3
FC(F)(F)c1ccccc1C1=CC(c2ccccc2)n2ncnc2N1 (configuration not stated)	i	i	-11.5%	17.8µM*	-1.4%	1.0
O=C(CC(=O)c1ccccc1)c1ccccc1	/	i	0.8%	-17.7%	6.3%	0.2
